Among all 16,000 compounds or so, about 5,700 (36%) were called active. Roughly 24% stayed inconclusive and do not appear here. The list shows a part of the results. A number with no mark means an inactive call. Calls come from the whole dose curve; as a rule, active = well fitted curve in the direction sought with a large enough effect; inconclusive = small, poorly fitted or top-dose-only effect, or effect the other way; inactive = no such curve, though single readings can be large or run the other way.
% is set by controls: 0 for no effect and ±100 for the full control effect.

Cytochrome P450 1A2 (Homo sapiens), sequence (P05177 whole entry, looked up): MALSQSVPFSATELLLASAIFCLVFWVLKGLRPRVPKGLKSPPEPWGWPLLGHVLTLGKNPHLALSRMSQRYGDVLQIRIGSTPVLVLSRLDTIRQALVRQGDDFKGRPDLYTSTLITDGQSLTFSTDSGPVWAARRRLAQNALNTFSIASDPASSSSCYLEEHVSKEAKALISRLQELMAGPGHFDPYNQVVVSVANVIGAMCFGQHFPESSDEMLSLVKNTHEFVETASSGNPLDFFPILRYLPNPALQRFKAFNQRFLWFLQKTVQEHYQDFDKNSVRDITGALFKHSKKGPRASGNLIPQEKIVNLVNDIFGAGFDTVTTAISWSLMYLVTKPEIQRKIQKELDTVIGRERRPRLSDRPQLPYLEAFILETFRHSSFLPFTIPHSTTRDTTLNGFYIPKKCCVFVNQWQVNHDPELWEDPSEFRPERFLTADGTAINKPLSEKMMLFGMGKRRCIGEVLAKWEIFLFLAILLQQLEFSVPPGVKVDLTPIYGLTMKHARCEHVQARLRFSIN

The experiment addresses Cytochrome P450 1A2 (Homo sapiens) (UniProt P05177). Put plainly: Cytochrome panel assay with activity outcomes. Conditions: recombinant CYP, pro-luciferin dealkylation, luminescence, p450-cyp1a2; series mostly up to 57.1 µM.
Consider `NC[C@H]1O[C@H](n2cnc3c(N)ncnc32)C[C@@H]1O`, for which the activity, negative = inhibition was -9.51% [at 11.4 µM].
On to `O=C(Nc1cccc(F)c1)N1CCC2(CC1)CCN(C(=O)c1cnccn1)CC2`, for which the AC50 entry was “inactive”.
On to `Cc1ccc([N+](=O)[O-])cc1NC(=S)NC(=O)CC(C)(C)C`, for which the AC50 was 2 µM (active).
Still for that read-out and setting: then `C[C@H](CO)NC(=O)[C@H]1C[C@@H]1[C@H](NP(=O)(c1ccccc1)c1ccccc1)c1ccccc1`, with “inactive”; and `COC(=O)[C@@]1(Cc2ccc(OC)cc2)[C@H]2c3cc(C(=O)N4CCCC4)n(Cc4ccc(C(F)(F)F)nc4)c3C[C@H]2CN1C(=O)c1ccccc1`, with “inactive”.
Regarding `OC[C@@H]1O[C@@H](n2cnc3c(SCc4ccccc4)ncnc32)[C@@H](O)[C@H]1O`, the activity, negative = inhibition was -17.2% [at 2.29 µM].
In the case of `O=c1c2ccccc2c(-c2ccc(Br)cc2)nn1Cc1ccccc1`, the AC50 was 2.82 µM (active).
Still for that read-out and setting: then `Clc1ccc(CN2CCCN(Cc3ccc(Cl)cc3)C2c2cc3ccccc3c3ccccc23)cc1`, with 0.794 µM (active); and `COc1ccc(-n2c(C)n[nH]c2=O)cc1`, with “inactive”; and `O=C(Nc1cccnc1)c1ccc(COc2cc(Cl)ccc2Cl)o1`, with 0.794 µM (active).
On the same count and under the same terms, then `COc1ccc(/C(O)=C2/C(=O)C(=O)N(CCCC(=O)O)C2c2ccc(OC)cc2)cc1` (stereo unspecified), with “inactive”; and `CCCCCCCCCCCCCCC/C=C\[C@H](O)[C@@H](NC(=O)CCCCCCCCCCCCC)OC` (tested in a mixture with another compound), with “inactive”.
Same read-out and setting: then `O=C(NNC(=S)NC(=O)c1cccnc1)c1ccccc1`, with “inactive”; and `Clc1cccc(Nc2ncnc3ccc(Br)cc23)c1`, with 0.562 µM (active).
Turning to `CCNc1ncc2ncc(=O)n(Cc3ccc(F)cc3)c2n1`, the concentration at half-maximal activity (AC50) was 1 µM (active).
`CCN(CC)Cc1nc2c(c(=O)[nH]1)C1(CCCC1)Cc1ccccc1-2`: the concentration at half-maximal activity (AC50) is 5.01 µM (active).
The same measure, in the same setting: then `CN1CCN(c2ccnc(-c3ccc(N(C)C)cc3)n2)CC1`, with 0.794 µM (active); and `COc1ccc(C2C(=O)N(C3CCCCCC3)CC(=O)N2Cc2ccccc2)cc1OC` (stereo unspecified), with “inactive”.
In the case of `Cc1ccccc1C(=O)NN(C)c1nc2ccccc2nc1C(F)(F)F`, the AC50 result was “inactive”.
Same read-out and setting: then `CCOC(=O)C1=C(c2ccccc2)N=c2s/c(=C\c3cc(OC)c(OC)c(OC)c3)c(=O)n2C1c1cccs1` (stereo unspecified), with “inactive”.
As for `O=S(=O)(c1ccccc1)N1CCN(c2cc(-c3ccccc3)nc3ncnn23)CC1`, the half-maximal activity concentration (AC50) was 0.794 µM (active).
For `CC1CCN(C(=O)CSc2nc3cccnc3n2C)CC1`, the AC50 is 20 µM (active).
On the same count and under the same terms, then `CCOC(=O)c1sc(C)c(C(=O)NCC(C)(C)CN(C)C)c1N`, with “inactive”; and `CCOc1c(OC(C)=O)ccc(/C=C/c2ccc3cccc(OC(C)=O)c3n2)c1[N+](=O)[O-]`, with 4.47 µM (active); and `CCCN1CCN(C(=O)CN2C(=O)CC(C)(C)S(=O)(=O)c3ccccc32)CC1`, with “inactive”.
Turning to `NC(=O)CCCC1=NS(=O)(=O)c2ccccc2N1`, the AC50 entry is “inactive”.
The same measure, in the same setting: then `NCCCc1ccc2oc3ccccc3c2c1`, with 0.0316 µM (active); and `CCCC[C@H](CC)CN1CN(C[C@@H](CC)CCCC)CC(C)(N)C1`, with “inactive”; and `CN1CCCN(C2C3CC4CC(C3)CC2C4)CC1` (stereo unspecified), with “inactive”.
Same read-out and setting: then `COc1ccc(C(=O)c2c[nH]c(C(=O)NCc3cccs3)c2)cc1`, with “inactive”; and `C/C(=N\NC(=S)Nc1cccc(C)c1)c1ccccc1`, with 0.891 µM (active).
With `CC(C)=NOC[C@@H](O)[C@@H]1O[C@@H]2OC(C)(C)O[C@@H]2[C@H]1O`, the activity, negative = inhibition is -4.07% [at 11.4 µM].
Regarding `CC[C@H]1C(=O)OC[C@H]1Cc1cncn1C`, the AC50 result is “inactive”.
As for `CCc1c(C)c(C#N)c2nc3ccccc3n2c1N1CCN(c2cc(C)ccn2)CC1`, the AC50 result was “inactive”.
Take `CCCN1C(=O)C2(/C(=C(\O)c3ccc4c(c3)OCCO4)C(=O)C(=O)N2CCCOC)c2ccccc21` (stereo unspecified): the AC50 result was “inactive”.
Take `COc1ccc(CNc2ccnc(-c3cccc(C#N)c3)n2)c(OC)c1`: the AC50 was 2.51 µM (active).
On the same count and under the same terms, then `CN1Cc2c(C(=O)OC(C)(C)C)ncn2-c2ccsc2C1=O`, with 15.8 µM (active).
Same read-out and setting: then `O=c1nc(N2CCOCC2)ccn1-c1nc(-c2ccccc2)oc1-c1ccccc1`, with “inactive”; and `Cc1[nH]c2ccccc2c1C(c1ccccn1)N1CCC(C)CC1` (stereo unspecified), with “inactive”.
With `CCN(CC)CCOC(=O)c1c(C)n(C)c2ccc(OC)cc12`, the AC50 is 1.41 µM (active).
Still for that read-out and setting: then `CN(C)CC/C=C1\c2ccccc2COc2ccccc21`, with 15.8 µM (active); and `N#Cc1cccc(NC(=O)N2CCC3(CC2)CCN(C(=O)c2cccc(F)c2)CC3)c1`, with “inactive”.
As for `CN(C)Cc1ccccc1-c1cncnc1NC1CC1`, the AC50 is 15.8 µM (active).
Same read-out and setting: then `N#Cc1ccc(C(=O)Nc2ccc(N3CCN(C(=O)c4ccco4)CC3)cc2)c(F)c1`, with “inactive”.
`O=C1CC(c2cccs2)c2cc3c(cc2N1)OCO3` (stereo unspecified): the half-maximal activity concentration (AC50) is 0.631 µM (active).
Turning to `N[C@@H](CO)C(=O)O`, the AC50 result is “inactive”.
Still for that read-out and setting: then `CNc1ncnc2ccc(-c3ccccc3OC)cc12`, with 2.51 µM (active).
Still for that read-out and setting: then `COc1ccccc1-c1ccc2ncnc(Nc3ccccc3)c2c1`, with 2.51 µM (active).
The same measure, in the same setting: then `COC(=O)N1CCC2(CCCN(Cc3ccccc3)C2)CC1`, with “inactive”.
Turning to `O=C1CC[C@H](N2C(=O)c3ccccc3C2=O)C(=O)N1`, the AC50 result was “inactive”.
On the same count and under the same terms, then `CN=C(NC#N)NCCSC[C@H]1N=CN=C1C`, with “inactive”; and `CC(C)=CCC1=C(OCC(=O)O)C(=O)c2ccccc2C1=O`, with 0.501 µM (active); and `CCOc1c2ccc(C(=O)NCCc3cccs3)cc2nn1CC`, with 8.91 µM (active).
`O=S(=O)(NC1CCN(Cc2ccccc2)CC1)c1cccc2cccnc12`: the AC50 result is “inactive”.
Consider `CCc1ccc(-c2cc(C(F)(F)F)n3nc(C(=O)Nc4cnn(Cc5ccccc5C)c4)cc3n2)s1`, for which the AC50 entry was “inactive”.
Regarding `O=C(CC1(O)CCCCC1)OC1CCCC1`, the activity, negative = inhibition is -12.2% [at 11.4 µM].
With `N#CC(c1ccc(Cl)cc1)(c1ncc(C(F)(F)F)cc1Cl)N1CCOCC1` (stereo unspecified), the AC50 entry is “inactive”.
Same read-out and setting: then `COc1ccc(OC)c(NC(=O)[C@H]2CC=CC[C@H]2C(=O)O)c1`, with “inactive”; and `O=C(c1cccc(F)c1)N1CCC2(CCCN(c3ccc(-c4ccccc4)cc3)C2)CC1`, with 15.8 µM (active).
Same read-out and setting: then `Cc1ccc(NCCC(=O)c2ccc(Cl)cc2)cc1`, with 0.251 µM (active).
As for `Clc1ccc(C(c2ccc(Cl)cc2)n2cc[n+](C[C@@H](OCc3ccc(Cl)cc3Cl)c3ccc(Cl)cc3Cl)c2)cc1`, the AC50 was 31.6 µM (active).

In general, AC50 refers to the midpoint of the concentration-response curve, whichever way the signal moves.
